The source of these data is PubChem BioAssay (NCI).

Compounds without any hit were thinned out: in the full panel of roughly 83,000, 20% have a hit.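 Negative percent growth values reflect cell death: -40 means 40% of the cells present at the start died, and -100 means all died.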 A number with no mark means an inactive call. Calls of active or inactive are those of the source. The calls were made as follows: active = growth percent below 10; inactive = the rest.

Among the test systems are NCI-H23 lung; NCI-H226 lung; NCI-H322M lung; HOP-62 NSCLC; NCI-H460 lung; NCI-H522 lung; A549/ATCC NSCLC; 786-0 renal; COLO 205 colon; DU-145 prostate; K-562 leukemia; MALME-3M melanoma; MDA-MB-231 breast; RXF 393 renal; SF-268 CNS; SF-295 CNS; SF-539 CNS; UACC-257 melanoma; M14 melanoma; HOP-92 NSCLC.
What all share (test): NCI-60 one-dose screen, 48 h (100 = growth as untreated, 0 = no growth, -100 = all killed)
Holding throughout (conditions): 10 µM unless noted

As to `Cc1ccc2[nH]c(-c3ccc(S(C)(=O)=O)cc3)c(/C=N/N=C(N)N)c2c1`, the growth with NCI-H23 lung was 76.4%; with NCI-H226 lung, 76.6%; in the experiment with NCI-H322M lung it was 79%; with HOP-62 NSCLC, 58.3%; in the experiment with NCI-H460 lung, 37.9%; in the experiment with NCI-H522 lung it was -7.31% (active). In addition, the growth was 46.2% in the experiment with A549/ATCC NSCLC; 44.9% with 786-0 renal; 49% in the experiment with COLO 205 colon; 48% in the experiment on DU-145 prostate; 26.3% in the experiment on K-562 leukemia; 52.4% with MALME-3M melanoma. For the same compound, the growth was 67.6% with MDA-MB-231 breast; 66.8% with RXF 393 renal; 62.1% in the experiment on SF-268 CNS; 43.2% with SF-295 CNS; 59.5% in the experiment on SF-539 CNS; 43.1% in the experiment on UACC-257 melanoma. In the experiment on M14 melanoma, the growth is 32.5%.
In the case of `CC(=O)N(Cc1ccccc1)c1nc2ccc(O)c(CN(C)C)c2s1`, the growth in the experiment with NCI-H23 lung was 96.7%; in the experiment on NCI-H226 lung, 90.5%; in the experiment with NCI-H322M lung, 103%; in the experiment with HOP-62 NSCLC, 90.6%; in the experiment on NCI-H460 lung, 100%; with NCI-H522 lung it was 90.2%. Besides, the growth in the experiment with A549/ATCC NSCLC was 98.4%; in the experiment with 786-0 renal, 97.6%; in the experiment with COLO 205 colon it was 116%; in the experiment with DU-145 prostate it was 108%; in the experiment with K-562 leukemia, 92.5%; in the experiment on MALME-3M melanoma it was 98.1%. Also, the growth with MDA-MB-231 breast was 96%; with RXF 393 renal, 98.2%; with SF-268 CNS it was 94.6%; with SF-295 CNS, 92.6%; in the experiment on SF-539 CNS, 97.2%; with UACC-257 melanoma, 102%. Moreover, the growth in the experiment on M14 melanoma was 104%.
As to `CC(C)(CO)N(CCO)CCO`, the growth with NCI-H23 lung was 97.3%; with NCI-H226 lung it was 94%; in the experiment on NCI-H322M lung it was 95.4%; in the experiment on HOP-62 NSCLC, 110%; in the experiment with NCI-H460 lung, 110%; in the experiment with HOP-92 NSCLC, 78.9%. Moreover, the growth is 114% in the experiment with A549/ATCC NSCLC; 102% in the experiment on 786-0 renal; 123% in the experiment with COLO 205 colon; 118% in the experiment on DU-145 prostate; 101% in the experiment on K-562 leukemia; 105% in the experiment with MALME-3M melanoma. In addition, the growth in the experiment with MDA-MB-231 breast is 104%; in the experiment on RXF 393 renal it was 104%; in the experiment on SF-268 CNS, 104%; in the experiment with SF-295 CNS it was 108%; in the experiment on SF-539 CNS, 97.4%; in the experiment with UACC-257 melanoma, 116%. In the experiment on M14 melanoma, the growth is 108%.
On to `COc1ccc(NC(=O)c2sc3nc4c(cc3c2N)CCCC4)cc1`, for which the growth is 28% with NCI-H23 lung; 50.6% in the experiment on NCI-H226 lung; 53.1% in the experiment with NCI-H322M lung; 34.5% in the experiment with HOP-62 NSCLC; 18.7% in the experiment with NCI-H460 lung; 47.3% in the experiment with HOP-92 NSCLC. The growth with A549/ATCC NSCLC was 30%; with 786-0 renal, 38.6%; in the experiment with COLO 205 colon, 14%; with DU-145 prostate it was 11.5%; in the experiment on K-562 leukemia, 6.99% (active); with MALME-3M melanoma, 54.8%. The growth in the experiment with MDA-MB-231 breast was 49.2%; with RXF 393 renal, -4.44% (active); in the experiment on SF-268 CNS, 58.8%; in the experiment with SF-295 CNS, 8.64% (active); with SF-539 CNS, 3.47% (active); in the experiment with UACC-257 melanoma, 53%. The growth with M14 melanoma was 18.3%.
For `CC1=CCC[C@@H]2C1(C)CC[C@H](C)[C@@]2(C)CC1=CC(=O)C(SC(C)(C)C)=CC1=O` (some centres not stated), the growth in the experiment on NCI-H23 lung was 81.2%; in the experiment on NCI-H226 lung, 84.7%; in the experiment on NCI-H322M lung, 87.6%; with HOP-62 NSCLC, 97.8%; in the experiment with NCI-H460 lung it was 83.5%; in the experiment with HOP-92 NSCLC, 75.2%. Moreover, the growth in the experiment on A549/ATCC NSCLC was 73.3%; with 786-0 renal, 82.4%; in the experiment on COLO 205 colon, 100%; in the experiment on DU-145 prostate it was 77.6%; in the experiment on K-562 leukemia, 57.8%; in the experiment with MALME-3M melanoma, 82.3%. The growth with MDA-MB-231 breast was 78.3%; in the experiment with RXF 393 renal, 74.5%; in the experiment with SF-268 CNS it was 85.3%; in the experiment with SF-295 CNS, 85.1%; in the experiment on SF-539 CNS, 89.9%; with UACC-257 melanoma it was 90.3%. Besides, in the experiment on M14 melanoma, the growth was 88.9%.
For `COc1cc2c(/C=C3\C(=O)Nc4ccccc43)c(C(=O)O)[nH]c2cc1C`, the growth with NCI-H23 lung was 82.5%; in the experiment with NCI-H226 lung, 89.2%; in the experiment on NCI-H322M lung it was 105%; with HOP-62 NSCLC, 92%; in the experiment on NCI-H460 lung it was 105%; in the experiment with HOP-92 NSCLC, 63.8%. The growth in the experiment on 786-0 renal is 108%; with COLO 205 colon it was 120%; in the experiment with DU-145 prostate, 118%; in the experiment with K-562 leukemia it was 103%; in the experiment with MALME-3M melanoma, 99.5%; in the experiment on MDA-MB-231 breast, 87.9%. The growth was 107% with RXF 393 renal; 96.6% in the experiment on SF-268 CNS; 101% in the experiment with SF-295 CNS; 101% in the experiment on SF-539 CNS; 106% in the experiment with UACC-257 melanoma; 105% in the experiment on M14 melanoma.
In the case of `CCN(CC)CCCC(C)Nc1ccc2cc(OC)ccc2n1` (configuration not stated), the growth is 107% in the experiment on NCI-H23 lung; 107% in the experiment with NCI-H226 lung; 94.7% in the experiment on NCI-H322M lung; 91.4% in the experiment on HOP-62 NSCLC; 108% in the experiment with NCI-H460 lung; 91.5% with HOP-92 NSCLC. Also, the growth in the experiment on A549/ATCC NSCLC is 85.4%; in the experiment with 786-0 renal, 98.9%; with COLO 205 colon, 107%; in the experiment with DU-145 prostate, 99.9%; with K-562 leukemia, 131%; with MALME-3M melanoma, 114%. Moreover, the growth was 104% in the experiment with MDA-MB-231 breast; 112% in the experiment with RXF 393 renal; 91.2% in the experiment on SF-268 CNS; 97.4% with SF-295 CNS; 100% with SF-539 CNS; 94.7% in the experiment with UACC-257 melanoma. In the experiment with M14 melanoma, the growth is 99.3%.
